This passage reports relative growth recovery results from the supplement of paper PMC12340641.

The full ranking holds about 1,000 compounds; the median of “relative growth recovery (pomalidomide 10 uM = 100%, DMSO = 0%)” is about -1.6, and the highest 2% start at about 21. The entries come from a sample that favours the highest values as a whole.

The assay concerns HEK293FT dCK*-IKZF1. The assay is described as follows: relative growth recovery (pomalidomide 10 uM = 100%, DMSO = 0%); higher = more growth rescue (IKZF1 fusion degradation). Conditions: compound concentration: 5 uM; AraC concentration: 0.3 uM; overnight pretreatment + 4 days AraC. The procedure: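 Growth recovery screen of the molecular-glue-like (Specs) library. HEK293FT cells expressing a dCK*-IKZF1 fusion (primary) or dCK* alone (counter) were pretreated overnight with compound at 5 uM, then given 0.3 uM AraC for 4 days. Hoechst nuclei were counted by imaging. Primary: normalised to pomalidomide (100%) and DMSO (0%), mean of 2 replicates. Counter: normalised to no-AraC (100%) and AraC+DMSO (0%), single replicate.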
Consider `Cc1csc(Nc2cccc(C3CCCN3C(=O)CCOc3ccccc3C)n2)n1` (stereo not given), for which the relative growth recovery is 11.5%. The same measure for `Cc1ccc2[nH]nc(C(=O)N3CCCC3c3cccc(Nc4nc(C)cs4)n3)c2c1` (stereo not given): -0.105%. The figure for `Cc1csc(Nc2cccc(C3CN(C(=O)CCC4CCCC4)CCO3)n2)n1` (stereo not given) is 21%; for `Cc1cnc(Nc2cccc(C(C(=O)N(C)C)C3CCN(C(=O)[C@H](CC(C)C)NC(=O)OC(C)(C)C)CC3)n2)s1` (stereo not given in full) it is 3.71%. For the molecule `Cc1cnc(NC(=O)CN2CCC(c3cccc(Nc4nc(C)c(C)s4)n3)CC2)s1`, the relative growth recovery is 30.3%. The figure for `O=C1CCC(N2C(=O)c3cccc(NC[C@H]4CC[C@H](C(=O)O)CC4)c3C2=O)C(=O)N1` (stereo not given in full) is 50.3%; for `Cc1cnc(Nc2cccc(C3CCN(C(=O)C45CC6CC(CC(C6)C4)C5)CC3)n2)s1` it is 1.16%. The same measure for `Cc1nc(Nc2cccc(C3CCCN3C(=O)CCOc3cccc(F)c3)n2)sc1C` (stereo not given): 8.19%; for `O=C(C1CCCCC1)N1CCOC(c2cccc(Nc3ncc(Cc4ccccc4)s3)n2)C1` (stereo not given): 2.33%; for `Cc1ccnc(NS(=O)(=O)c2ccc(NC(=O)c3ccc4c(c3)OCO4)cc2)n1`: 0.925%. The same measure for `O=[N+]([O-])c1ccc(S(=O)(=O)Nc2nc3ccccc3nc2Nc2ccccc2)cc1`: 8.16%.

With `Cc1csc(Nc2cccc(C3CCN(C(=O)c4cccnc4)CC3)n2)n1`, the relative growth recovery is 8.94%. As for `Cc1ccc(C(=O)Nc2ccc(S(=O)(=O)Nc3cc(C)nc(C)n3)cc2)cc1`, the relative growth recovery was found to be -1.57%. The figure for `Cc1cnc(Nc2cccc(C3CCN(C(=O)c4cccnc4)CC3)n2)s1` is -18.6%. In the case of `O=C1CCC(N2C(=O)c3ccc(N4CCC(C(=O)O)CC4)cc3C2=O)C(=O)N1` (stereo not given), the relative growth recovery was 1.72%.

Consider `O=C(CCCOc1ccc(Cl)cc1)Nc1ccc(S(=O)(=O)Nc2ncccn2)cc1`, for which the relative growth recovery came out at 0.13%. The same measure for `O=C(/C=C/c1ccccc1)N1CCCC(c2csc(Nc3ccccn3)n2)C1` (stereo not given): 31.2%; for `Cc1csc(Nc2cccc(C3CN(C(=O)CCOc4ccccc4C)CCO3)n2)n1` (stereo not given): 62.8%; for `Cc1cnc(Nc2cccc(C3CN(C(=O)C4CCCCC4)CCO3)n2)s1` (stereo not given): -11.7%. In the case of `COc1ccc(Cl)c2c1[nH]c1nc(SCC(=O)Nc3ccc(Cl)cc3)nnc12`, the relative growth recovery stood at 2.88%. The figure for `Cc1ccc(Oc2ccc(N3C(=O)c4ccc(Oc5ccc(N)cc5)cc4C3=O)cc2)cc1C` is -8.53%; for `Cc1nc(Nc2cccc(C3CCCN3C(=O)c3ccc(=O)n(C)n3)n2)sc1C` (stereo not given) it is 5.83%; for `Cn1cc(/C=C/C(=O)N2CCC(c3cc4ccccc4c(Nc4nccs4)n3)CC2)cn1` it is -18.7%.

Regarding `Cc1cnc(Nc2cccc(C3CCN(C(=O)C4(NC(=O)CC(C)(C)C)CCCCC4)CC3)n2)s1`, the relative growth recovery turned out to be -16.1%. The same measure for `CC(C)(N)C(=O)N1CCC(CO)(c2cccc(Nc3ncc(-c4ccccc4)s3)n2)CC1`: -19.1%; for `Cc1csc(Nc2cccc(C3CN(C(=O)Cn4nc(C)ccc4=O)CCO3)n2)n1` (stereo not given): 1.32%; for `Cc1ccnc(NS(=O)(=O)c2ccc(NC(=O)c3cccs3)cc2)n1`: 3.83%. The figure for `Cc1csc(Nc2cccc(C3CCN(C(=O)Cn4nc(C)cc4C)CC3)n2)n1` is 16.9%. The same measure for `Cc1cnc(Nc2cccc(C3CN(C(=O)C4CC4c4ccc(Cl)cc4)CCO3)n2)s1` (stereo not given): 28.4%. `Cc1csc(Nc2cccc(C3CCCN3C(=O)Cc3ccc(F)cc3)n2)n1` (stereo not given): the relative growth recovery was 3.22%. The same measure for `Cc1cc(C)nc(NS(=O)(=O)c2ccc(NC(=S)NC(=O)c3ccc(F)c(F)c3)cc2)n1`: -2.13%; for `Cc1ccc2[nH]c3nc(SCC(=O)Nc4ccc(C)c(Cl)c4)nnc3c2c1`: -24.6%. The same measure for `CCCCc1cnc(Nc2cccc(C3CCN(C(=O)[C@@H]4CCCCN4)CC3)n2)s1`: -11.4%; for `Cc1nc2ccccn2c1CC(=O)N1CCOC(c2cccc(Nc3nccs3)n2)C1` (stereo not given): 10.9%; for `Cc1cnc(Nc2cccc(C3CCN(C(=O)c4cccc5cccnc45)CC3)n2)s1`: -2%. The same measure for `Cc1ccnc(NS(=O)(=O)c2ccc(NC(=O)c3ccc(Cl)cc3[N+](=O)[O-])cc2)n1`: -0.255%. In the case of `O=C(O)CN1CCN(c2cccc3c2C(=O)N(C2CCC(=O)NC2=O)C3=O)CC1` (stereo not given), the relative growth recovery is 0.995%. With `COCCC(=O)N1CCC(c2cccc(Nc3ncc(C)s3)n2)CC1`, the relative growth recovery is -3.65%. The figure for `CCCN1CC(C(=O)N2CCC(c3cccc(Nc4ncc(C)s4)n3)CC2)CC1=O` (stereo not given) is -5.35%. The figure for `CC(=O)N1CCCC1c1csc(Nc2ccccn2)n1` (stereo not given) is -4.06%. The same measure for `Cc1csc(Nc2cccc(C3CN(C(=O)COc4c(C)cccc4C)CCO3)n2)n1` (stereo not given): 22.3%. As to `O=[N+]([O-])c1ccc(S(=O)(=O)Nc2ccc(Cl)cn2)cc1`, the relative growth recovery is -4.66%. The same measure for `Cc1ccc(S(=O)(=O)Nc2ccc(S(=O)(=O)Nc3ncccn3)cc2)cc1`: -3.26%; for `Cc1ccnc(NS(=O)(=O)c2ccc(NC(=O)Cc3ccc(Cl)cc3)cc2)n1`: 2.92%; for `CCC(C)(C)C(=O)Nc1ccc(S(=O)(=O)Nc2ncccn2)cc1`: -5.08%. The same measure for `Cc1ccc(C)c2c1[nH]c1nc(SCC(=O)Nc3cccc(F)c3)nnc12`: -2.81%. The same measure for `C[C@@H](N)C(=O)N1CCC(CO)(c2cccc(Nc3ncc(-c4ccccc4)s3)n2)CC1`: -18.2%. Regarding `Cc1ccc(C)c(OCC(=O)Nc2ccc(S(=O)(=O)Nc3nc(C)cc(C)n3)cc2)c1`, the relative growth recovery is -2.19%. The figure for `Cc1cc(C)nc(NS(=O)(=O)c2ccc(NC(=O)CSc3nc4c(cc3C#N)CCCCC4)cc2)n1` is -5.67%. As for `CCC(Oc1ccccc1)C(=O)Nc1ccc(S(=O)(=O)Nc2ncccn2)cc1` (stereo not given), the relative growth recovery is 78.9%.
